# Hits are enriched below; roughly 3% of the tested compounds scored in any of these assays.
# Tau ThT inhib: tau fibrillization inhibition (ThT binding) | recombinant tau K18 P301L, heparin-induced fibrillization, ThT fluorescence | AID 1460 | hit rate 2.1% among 270,000 | Potency, µM (series often up to 57.4 µM), most hits filed as inhibitors | P10636; also: nearly all actives have a fitted effect of over 55% in size
# Target sequence (P10636 561-689 P618L limits assumed): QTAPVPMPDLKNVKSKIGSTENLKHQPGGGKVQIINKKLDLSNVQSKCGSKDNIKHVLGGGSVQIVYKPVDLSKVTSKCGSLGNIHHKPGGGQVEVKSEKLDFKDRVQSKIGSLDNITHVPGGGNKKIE
#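 Tau K18 P301L fragment (15 uM unlabeled plus 0.24 uM Alexa 594-labeled) in 100 mM sodium acetate pH 7 with compound, fibrillization induced by 20 uM heparin for 6 hr at 37 C. Thioflavin T (30 uM) added, fluorescence read after 1 hr (ex 450, em 510 nm).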
# Tau fluor cs: counter-screen for tau fibril formation inhibitors. hit rate 0.93% among 280,000. tau K18 P301L (four-repeat tau fragment) Alexa594 fluorescence, heparin fibrillization. AID 1463. Potency, µM (series often up to 57.7 µM); also: nearly all actives have a fitted effect of over 55% in size
#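 Human K18 P301L tau (15 uM unlabeled plus 0.24 uM Alexa 594-labeled, final) in 100 mM sodium acetate pH 7 was mixed with compound and 20 uM heparin and incubated 6 hr at 37 C.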
# Tau FP inhib: tau fibrillization inhibition (FP). K18 P301L tau heparin fibrillization, Alexa594 FP, 6 h. P10636. Potency, µM (top dose mostly 57.7 µM), usual class: inhibitors. hit rate 0.39% among 280,000. AID 1468; also: nearly all actives have a fitted effect of over 55% in size
#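 K18 P301L tau (15 uM unlabeled/0.24 uM Alexa 594-labeled, final) + compound + heparin 20 uM final; 100 mM NaOAc pH 7; 6 hr 37 C; ThT 30 uM final added, 1 hr RT; FP ex 555/em 632 nm.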
# TexasRed fluor: alters Texas Red total fluorescence, flagging assay interference | Potency, µM (doses to about 106 µM) | TRb/SRC2 Texas Red total fluorescence interference | hit rate 0.29% among 280,000; active = well fitted curve in either direction with a large enough effect; inconclusive = small, poorly fitted or top-dose-only effect
#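 Human TRb ligand-binding domain at 0.6 uM with 20 nM Texas Red SRC2 peptide in Tris buffer containing 1 uM T3 and 5% DMSO, incubated with compound 5 h at ambient temperature. Total fluorescence (555/632 nm) calculated as parallel + 2 × perpendicular.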
# TRb SRC2 PPI: inhibitors of human thyroid hormone receptor beta-SRC2 interaction; TRbeta-SRC2 peptide binding, fluorescence polarization; receptor liganded with 1 µM T3; hit rate 0.065% among 280,000; P10828; Potency, µM (top dose mostly 106 µM), actives largely listed as inhibitors; also: nearly all actives have a fitted effect of over 50% in size
# Target sequence (P10828 whole entry, looked up): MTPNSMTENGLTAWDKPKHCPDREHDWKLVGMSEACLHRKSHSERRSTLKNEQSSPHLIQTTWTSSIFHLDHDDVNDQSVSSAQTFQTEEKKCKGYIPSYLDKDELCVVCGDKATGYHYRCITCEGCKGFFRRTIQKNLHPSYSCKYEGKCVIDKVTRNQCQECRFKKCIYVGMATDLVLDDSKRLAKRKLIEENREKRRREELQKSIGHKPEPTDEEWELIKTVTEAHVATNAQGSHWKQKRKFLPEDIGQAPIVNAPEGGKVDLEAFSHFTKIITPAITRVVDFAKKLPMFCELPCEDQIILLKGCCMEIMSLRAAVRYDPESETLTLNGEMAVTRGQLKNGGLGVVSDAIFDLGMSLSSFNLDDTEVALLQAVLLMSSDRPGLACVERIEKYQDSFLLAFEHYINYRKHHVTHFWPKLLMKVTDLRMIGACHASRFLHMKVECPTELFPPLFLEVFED
#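 Fluorescence polarization of 20 nM Texas Red SRC2 peptide (20-aa NR interaction domain) bound to 0.6 uM human TRb ligand-binding domain, with 1 uM T3, after 5 hr at ambient temperature; inhibition seen as decreased polarization.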
# Hits are given with their value; 0 = inactive; ? = inconclusive; - = no result given; [ ] = dose if it differs, or a comment. Unless noted, calls follow the shape of the dose curve; as a rule, active = well fitted curve in the direction sought with a large enough effect; inconclusive = small, poorly fitted or top-dose-only effect, or another doubt; inactive = no such curve, though single readings can be large; an effect the other way counts as inactive or inconclusive.
SMILES,Tau ThT inhib,Tau fluor cs,Tau FP inhib,TexasRed fluor,TRb SRC2 PPI
CCOC(=O)c1ccc(NC2=CC(=O)C(=O)c3ccccc32)cc1,13µM,?,0,0,?
O=C1NN(c2ccc(F)c(Cl)c2)C(=O)/C1=C\c1cccc(OC(=O)c2cccs2)c1,20µM,?,0,0,0
CCOC(=O)C1=C(O)c2ccccc2C(=O)/C1=C\c1ccc(CC)cc1,14µM,?,20µM,0,0
Oc1nc(Nc2ccc(F)cc2)sc1/C=C1\C=Nc2ccccc21,4.5µM,7.1µM[quencher],0,0,0
CCOc1ccc(N2Nc3n[nH]c(N)c3N2)cc1,13µM,?,0,0,0
CCOc1ccc(CC(=O)NCc2ccc3c(c2)CCN3C(=O)c2ccccc2)cc1OCC,0,0,0,0,0
CCOc1ccc(C(=O)N/N=C/c2ccc(-c3ccc(S(=O)(=O)Nc4ncccn4)cc3)o2)cc1,?,0,0,0,0
Cc1cccc(OCCSc2nc3ccccc3n2CC(=O)N2CCOCC2)c1C,0,0,0,0,0
COc1cc(/C=C2\SC(=O)N(Cc3ccc(F)cc3)C2=O)cc([N+](=O)[O-])c1O,14µM,0,0,0,0
COc1cc(/C=C(\C#N)c2nc3ccc(C)cc3[nH]2)cc([N+](=O)[O-])c1O,2µM,8.91µM[quencher],0,0,0
C=CCS/C(N)=N\N=C\c1c(O)ccc2ccccc12,?,11µM[quencher],0,0,0
Cc1ccccc1Nc1nc(-c2sc(NC(=O)c3ccccc3)nc2C)cs1,?,?,0,0,0
Cc1ccc(N2C(=O)[C@@H]3[C@H](C2=O)C2c4ccccc4C=CN2[C@@H]3C(=O)c2ccco2)c(C)c1 (stereo partly specified),25µM,0,?,0,?
N#Cc1ccc(NC(=O)Nc2cccc(C#N)c2)cc1,?,?,?,0,0
Cc1nn(-c2nnc(NCc3ccccc3)nn2)c(C)c1Br,14µM,?,0,0,0
CCOC(=O)CSc1nnc(NC(=O)c2cc([N+](=O)[O-])cc([N+](=O)[O-])c2)s1,?,0,0,0,0
COc1ccc(OC)c(NC(=S)N(CCc2c(C)[nH]c3ccccc23)Cc2cccs2)c1,0,7.08µM[quencher],0,0,0
CCN1C(=O)[C@H]2[C@H]3[C@H](O)[C@H](O)C/C(=N/O[C@@H](C)c4cn([C@H]5COC[C@H]5O)nn4)[C@@H]3CC[C@@H]2C1=O,0[11.5 µM],0[11.6 µM],0[11.6 µM],?,0[11.2 µM]
c1ccc2c(c1)ccc1ccccc12,-,-,-,0,0
Cc1nn(C(=O)c2ccccc2)c(C)c1Sc1ccc(Cl)cc1,0,0,0,0,0
Cc1oc2ccc(O)cc2c1C(=O)c1ccc([N+](=O)[O-])cc1,0,0,0,0,0
OCCNc1nc(Nc2ccccc2)nc2ccccc12,0,0,0,0,0
COC(=O)/C(C#N)=C/c1c[nH]c2ccccc12,0,0,0,0,0
Cc1ccccc1NC(=O)Cn1nnc(C(=O)NCCc2ccccc2)c1N,0,0,0,0,0
COc1ccc(-c2cc(C)nc3c(-c4ccc(OC)c(OC)c4)c(C)nn23)cc1,10µM,14µM[quencher],?,0,0
SMILES,Tau ThT inhib,Tau fluor cs,Tau FP inhib,TexasRed fluor,TRb SRC2 PPI
CCc1cc2c(cc3c(=O)n(CCCC(=O)NCc4ccccc4Cl)nc(CC)n32)s1,?,0,0,0,0
Cc1c(Cl)cccc1NS(=O)(=O)c1ccc2[nH]cc(C(=O)NC3CCCC3)c(=O)c2c1,0,?,14.1µM,0,0
O=S(=O)(c1ccccc1)c1nc(-c2ccc(Cl)cc2Cl)oc1N1CCCCCC1,0,0,0,0,0
Cc1ccc(Oc2cc(NC(=O)CCCn3nc([N+](=O)[O-])c(Cl)c3C)cc([N+](=O)[O-])c2)cc1,0,7.94µM[quencher],0,0,0
CN(C)/C=C/c1oc2ccc(O)cc2c1[N+](=O)[O-],11.2µM,0,0,0,0
O=C1CSC(=S)N1Cc1cccnc1,32µM,0,0,?,?
CCCN1C(=O)/C(=C\C=C2/C=CN(CC)c3ccccc32)SC1=S,0,0,0,?,0
Cc1ccc(N2C(=O)[C@@H]3[C@H](C2=O)C2c4ccccc4C=CN2[C@@H]3C(=O)c2ccco2)cc1 (stereo partly specified),25µM,0,?,0,0
COc1cccc(-c2cc(C(F)(F)F)nc(-n3cccn3)n2)c1,?,0,0,0,0
OCCOCCOCCOCCO,-,-,-,0,0
CC(C)(C)C(=O)NC(c1ccc(Cl)cc1)[C@]1(C)C[C@H]1C1CCCCC1 (stereo partly specified),0,0,0,0,0
O=c1[nH]c(S)c(/C=C2\C=Nc3ccccc32)s1,1.4µM,?,?,0,0
CCCCCCn1c(O)c(/C=C2\C=NN=C2c2ccccc2)sc1=S,0,0,0,0,0
CCOc1ccc(CNc2ccc(CNc3ncn[nH]3)cc2)cc1,?,0,0,0,0
O=C1/C(=C/c2cccnc2)SC(=S)N1Nc1ccccc1,28.2µM,?,?,0,0
Cc1ccc2[nH]c(-c3cccc(N)c3)cc2c1,10µM,14µM[quencher],?,0,0
Cc1ccc(C)c(NC(=O)c2cnn(-c3ccc(F)cc3F)c2C2CCNCC2)c1,0,0,0,?,0
CCOc1cc(/C=C2/SC(=S)NC2=O)ccc1OC(=O)c1ccco1,13µM,0,?,0,0
COC(=O)c1cc(N=Nc2sc(N)nc2C)cc(C(=O)OC)c1,16µM,?,0,0,0
O=C(O)c1ccc(N/N=C/c2ccc(F)c(F)c2)cc1,?,?,0,0,0
O=C(N/N=C/c1cc(Br)ccc1O)c1ccncc1,0,0,?,0,0
CCOc1ccccc1C(=O)Nc1cc(-c2nc3cccnc3s2)ccc1C,0,0,0,0,0
CCOC(=O)CCCCC1=CC2=CC(=O)C(C)(O)C(=O)C2=CO1 (stereo unspecified),?,0[11.6 µM],0[11.6 µM],0[11.2 µM],0[11.2 µM]
COC(=O)C1=C(C(=O)OC)[C@@H]2Nc3ccccc3[C@@]23C[C@@H](C(=O)OC)N(S(=O)(=O)c2ccc(C)cc2)C3=N1,0[11.5 µM],0[11.6 µM],0[11.6 µM],0[11.2 µM],0[11.2 µM]
C=CCCC(=O)Nc1nc(C)c(-c2csc(Nc3cc(Cl)ccc3OC)n2)s1,?,14µM[quencher],0,0,0
SMILES,Tau ThT inhib,Tau fluor cs,Tau FP inhib,TexasRed fluor,TRb SRC2 PPI
CN1/C(=C\C(=S)NC(=O)c2ccccc2Cl)C(C)(C)c2ccccc21,11.2µM,0,0,0,0
O=c1c(O)c(-c2ccc(O)c(O)c2)oc2c(OC[C@@H]3O[C@@H](O)[C@@H](O)[C@H](O)[C@H]3O)c(O)cc(O)c12,10µM,0,0,0,0
O=C(N/N=C1/C[C@@H](O)[C@@H](O)[C@@H]2[C@@H]3C(=O)N(Cc4ccccc4)C(=O)[C@H]3CC[C@@H]12)OCc1ccccc1,0[11.5 µM],0[11.6 µM],0[11.6 µM],0[11.2 µM],0[11.2 µM]
Cc1c(C(=O)O)cccc1-c1ccc(/C=C2/NC(=O)N(c3ccccc3)C2=O)o1,0,0,0,0,0
O=S(=O)(c1ccc(F)cc1)N1CCC(Oc2cccc(C(F)(F)F)c2)CC1,0,0,0,0,0
COC(=O)c1cc2sc(Cl)cc2n1Cc1nc(-c2ccc(OC)cc2)oc1C,0,0,0,0,0
